From article PMC7862700, “An all-to-all approach to the identification of sequence-specific readers for epigenetic DNA modifications on cytosine”

What was measured:
Assay in all cases: DAPPL (digital affinity profiling via proximity ligation, sequencing); 10 mM Tris-HCl pH 7.5, 50 mM NaCl, 1 mM DTT, 4% glycerol, room temperature, 30 min; GST-TFs on glutathione beads, 16-mer random dsDNA library, 0.1% formaldehyde crosslink after washing; high values mean tight binding
FLI1 = molecular target: T1, FLI1 (Homo sapiens, UniProt Q01543 1-452); details: protein: recombinant; tags: N-terminal GST; dsDNA, one strand shown
T1 sequence: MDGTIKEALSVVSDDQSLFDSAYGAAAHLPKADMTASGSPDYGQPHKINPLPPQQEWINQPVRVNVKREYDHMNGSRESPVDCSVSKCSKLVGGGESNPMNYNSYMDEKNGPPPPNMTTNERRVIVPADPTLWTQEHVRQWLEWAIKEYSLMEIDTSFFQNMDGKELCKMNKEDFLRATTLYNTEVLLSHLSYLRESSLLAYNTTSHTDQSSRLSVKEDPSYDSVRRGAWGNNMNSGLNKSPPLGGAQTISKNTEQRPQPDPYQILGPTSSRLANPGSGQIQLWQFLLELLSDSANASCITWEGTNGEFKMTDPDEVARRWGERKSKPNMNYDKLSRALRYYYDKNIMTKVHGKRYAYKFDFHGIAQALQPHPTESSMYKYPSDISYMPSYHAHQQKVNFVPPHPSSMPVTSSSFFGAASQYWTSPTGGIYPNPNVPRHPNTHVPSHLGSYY
How it was run: (§1)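 A tag-only sample was pooled with DNA-barcoded human transcription factors that had been expressed in yeast as GST fusions and captured on glutathione beads. The pools were incubated for 30 min at room temperature with 200 nmole of a random double-stranded 16-mer DNA library in Tris/NaCl/DTT/glycerol buffer, then washed, crosslinked with 0.1% formaldehyde, proximity-ligated (BsaI/T4 ligase, 1 h, 37 °C), PCR-amplified and sequenced on an Illumina NextSeq500. Binding signal is each hexamer's read frequency for a factor divided by its frequency for the tag-only sample.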

ELK1 = molecular target: T2, ELK1 (Homo sapiens, UniProt P19419 1-428); details: protein: recombinant; tags: N-terminal GST; dsDNA, one strand shown
T2 sequence: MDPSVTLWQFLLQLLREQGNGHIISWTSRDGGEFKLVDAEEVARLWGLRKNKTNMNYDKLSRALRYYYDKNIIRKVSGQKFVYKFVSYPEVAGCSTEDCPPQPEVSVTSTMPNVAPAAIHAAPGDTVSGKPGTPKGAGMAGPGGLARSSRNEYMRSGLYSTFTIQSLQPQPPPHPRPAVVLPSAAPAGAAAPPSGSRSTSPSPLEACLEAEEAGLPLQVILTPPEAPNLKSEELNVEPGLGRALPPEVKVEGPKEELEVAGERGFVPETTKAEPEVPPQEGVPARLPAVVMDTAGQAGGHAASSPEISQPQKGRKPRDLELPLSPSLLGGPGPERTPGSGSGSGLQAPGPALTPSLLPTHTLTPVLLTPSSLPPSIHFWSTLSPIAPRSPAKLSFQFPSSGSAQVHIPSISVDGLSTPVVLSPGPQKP
How it was run: as §1

GABPA = molecular target: T3, GABPA (Homo sapiens, UniProt Q06546 1-454); details: protein: recombinant; tags: N-terminal GST; dsDNA, one strand shown
T3 sequence: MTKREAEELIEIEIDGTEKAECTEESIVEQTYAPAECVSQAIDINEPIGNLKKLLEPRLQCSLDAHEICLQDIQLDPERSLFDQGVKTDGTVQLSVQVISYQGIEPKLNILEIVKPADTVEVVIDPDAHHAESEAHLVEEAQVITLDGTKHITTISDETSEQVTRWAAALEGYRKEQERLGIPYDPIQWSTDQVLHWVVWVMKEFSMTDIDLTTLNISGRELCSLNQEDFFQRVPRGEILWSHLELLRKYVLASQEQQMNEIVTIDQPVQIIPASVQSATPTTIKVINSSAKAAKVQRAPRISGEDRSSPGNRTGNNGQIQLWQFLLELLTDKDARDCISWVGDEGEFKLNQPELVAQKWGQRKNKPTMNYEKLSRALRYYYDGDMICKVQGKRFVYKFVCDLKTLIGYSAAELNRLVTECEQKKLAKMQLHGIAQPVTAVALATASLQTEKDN
How it was run: as §1

ERG = molecular target: T4, ERG (Homo sapiens, UniProt P11308 1-479); details: protein: recombinant; tags: N-terminal GST; dsDNA, one strand shown
T4 sequence: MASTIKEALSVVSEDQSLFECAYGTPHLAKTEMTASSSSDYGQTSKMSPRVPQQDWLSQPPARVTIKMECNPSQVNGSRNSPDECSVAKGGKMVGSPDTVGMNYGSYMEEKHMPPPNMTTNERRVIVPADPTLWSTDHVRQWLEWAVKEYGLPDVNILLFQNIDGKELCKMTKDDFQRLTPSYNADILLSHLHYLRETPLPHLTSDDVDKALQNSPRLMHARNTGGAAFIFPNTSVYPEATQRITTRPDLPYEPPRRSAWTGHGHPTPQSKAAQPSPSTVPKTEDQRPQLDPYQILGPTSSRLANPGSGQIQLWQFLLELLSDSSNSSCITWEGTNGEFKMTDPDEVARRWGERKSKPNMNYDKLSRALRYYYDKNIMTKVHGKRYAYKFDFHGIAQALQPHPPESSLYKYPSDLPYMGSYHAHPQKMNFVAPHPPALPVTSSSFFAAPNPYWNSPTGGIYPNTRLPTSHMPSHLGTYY
How it was run: as §1

ELF1 = ELF1 (Homo sapiens, UniProt P32519 1-619); details: protein: recombinant; tags: N-terminal GST; dsDNA, one strand shown
How it was run: as §1

EHF = molecular target: T5, EHF (Homo sapiens, UniProt Q9NZC4 1-300); details: protein: recombinant; tags: N-terminal GST; dsDNA, one strand shown
T5 sequence: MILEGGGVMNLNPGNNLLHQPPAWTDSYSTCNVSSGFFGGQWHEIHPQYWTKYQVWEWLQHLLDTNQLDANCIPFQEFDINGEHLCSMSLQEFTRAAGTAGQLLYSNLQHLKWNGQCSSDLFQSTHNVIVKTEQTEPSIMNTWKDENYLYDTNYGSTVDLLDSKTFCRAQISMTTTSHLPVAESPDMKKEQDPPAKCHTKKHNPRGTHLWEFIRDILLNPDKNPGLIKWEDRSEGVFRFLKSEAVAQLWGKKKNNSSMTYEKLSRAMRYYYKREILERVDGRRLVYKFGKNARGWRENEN
How it was run: as §1

SPI1 = SPI1 (Homo sapiens, UniProt P17947 1-270); details: protein: recombinant; tags: N-terminal GST; dsDNA, one strand shown
How it was run: as §1

SPIB = SPIB (Homo sapiens, UniProt Q01892 1-262); details: protein: recombinant; tags: N-terminal GST; dsDNA, one strand shown
How it was run: as §1

ELK3 = molecular target: T6, ELK3 (Homo sapiens, UniProt P41970 1-407); details: protein: recombinant; tags: N-terminal GST; dsDNA, one strand shown
T6 sequence: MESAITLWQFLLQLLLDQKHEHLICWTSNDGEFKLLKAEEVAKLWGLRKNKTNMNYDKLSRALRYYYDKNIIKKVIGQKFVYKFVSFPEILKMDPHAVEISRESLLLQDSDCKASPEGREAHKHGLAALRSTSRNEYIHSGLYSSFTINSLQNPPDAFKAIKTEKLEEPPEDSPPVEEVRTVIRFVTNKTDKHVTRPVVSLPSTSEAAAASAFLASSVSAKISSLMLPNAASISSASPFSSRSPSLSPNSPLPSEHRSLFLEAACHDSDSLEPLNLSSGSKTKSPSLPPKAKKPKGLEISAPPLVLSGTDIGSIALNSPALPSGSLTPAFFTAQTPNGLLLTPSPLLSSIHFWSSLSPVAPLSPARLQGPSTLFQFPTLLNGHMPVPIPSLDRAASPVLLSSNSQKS
How it was run: as §1

FEV = molecular target: T7, FEV (Homo sapiens, UniProt Q99581 1-238); details: protein: recombinant; tags: N-terminal GST; dsDNA, one strand shown
T7 sequence: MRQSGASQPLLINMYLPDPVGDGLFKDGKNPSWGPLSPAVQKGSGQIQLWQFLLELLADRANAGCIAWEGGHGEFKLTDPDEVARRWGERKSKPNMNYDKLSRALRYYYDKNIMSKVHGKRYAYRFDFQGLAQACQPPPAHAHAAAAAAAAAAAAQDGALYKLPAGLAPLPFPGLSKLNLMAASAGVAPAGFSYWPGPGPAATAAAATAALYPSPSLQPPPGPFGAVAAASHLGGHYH
How it was run: as §1

ETV5 = ETV5 (Homo sapiens, UniProt P41161 1-510); details: protein: recombinant; tags: N-terminal GST; dsDNA, one strand shown
How it was run: as §1

HSF1 = HSF1 (Homo sapiens, UniProt Q00613 1-529); details: protein: recombinant; tags: N-terminal GST; chain copies: 3; dsDNA, one strand shown
How it was run: as §1

SPIC = molecular target: T8, SPIC (Homo sapiens, UniProt Q8N5J4 1-248); details: protein: recombinant; tags: N-terminal GST; dsDNA, one strand shown
T8 sequence: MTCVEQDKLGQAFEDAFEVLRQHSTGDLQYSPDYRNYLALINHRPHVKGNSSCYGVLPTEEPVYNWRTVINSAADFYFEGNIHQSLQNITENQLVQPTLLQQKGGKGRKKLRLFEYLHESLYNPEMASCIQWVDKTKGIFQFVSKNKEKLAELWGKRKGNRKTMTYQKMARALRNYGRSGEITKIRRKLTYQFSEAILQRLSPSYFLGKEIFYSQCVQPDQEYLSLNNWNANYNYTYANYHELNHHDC
How it was run: as §1

ELF4 = ELF4 (Homo sapiens, UniProt Q99607 1-663); details: protein: recombinant; tags: N-terminal GST; dsDNA, one strand shown
How it was run: as §1

ELK4 = molecular target: T9, ELK4 (Homo sapiens, UniProt P28324-2 1-405); details: protein: recombinant; tags: N-terminal GST; dsDNA, one strand shown
T9 sequence: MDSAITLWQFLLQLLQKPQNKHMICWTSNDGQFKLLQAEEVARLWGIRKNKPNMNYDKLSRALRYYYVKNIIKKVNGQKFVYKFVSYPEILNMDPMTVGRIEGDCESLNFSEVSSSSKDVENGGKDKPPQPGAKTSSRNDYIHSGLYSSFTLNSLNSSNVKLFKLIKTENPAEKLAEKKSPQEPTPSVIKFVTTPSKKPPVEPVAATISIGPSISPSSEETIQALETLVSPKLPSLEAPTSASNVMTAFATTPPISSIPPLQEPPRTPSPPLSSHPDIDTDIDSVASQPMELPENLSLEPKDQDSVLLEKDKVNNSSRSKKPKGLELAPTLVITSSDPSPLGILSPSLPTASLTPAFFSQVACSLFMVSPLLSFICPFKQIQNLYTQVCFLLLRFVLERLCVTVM
How it was run: as §1

ETV2 = molecular target: T10, ETV2 (Homo sapiens, UniProt O00321 1-342); details: protein: recombinant; tags: N-terminal GST; dsDNA, one strand shown
T10 sequence: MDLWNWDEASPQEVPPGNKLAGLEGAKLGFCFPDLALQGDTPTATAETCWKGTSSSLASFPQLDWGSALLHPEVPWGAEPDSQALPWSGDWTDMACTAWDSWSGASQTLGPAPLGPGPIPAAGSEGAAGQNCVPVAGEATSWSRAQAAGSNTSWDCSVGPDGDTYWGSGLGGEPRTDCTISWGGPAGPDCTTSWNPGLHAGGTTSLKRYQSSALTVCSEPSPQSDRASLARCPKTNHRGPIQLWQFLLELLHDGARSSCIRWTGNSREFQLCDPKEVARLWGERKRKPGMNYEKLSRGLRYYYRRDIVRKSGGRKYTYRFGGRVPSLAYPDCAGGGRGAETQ
How it was run: as §1

ELF3 = molecular target: T11, ELF3 (Homo sapiens, UniProt P78545 1-371); details: protein: recombinant; tags: N-terminal GST; dsDNA, one strand shown
T11 sequence: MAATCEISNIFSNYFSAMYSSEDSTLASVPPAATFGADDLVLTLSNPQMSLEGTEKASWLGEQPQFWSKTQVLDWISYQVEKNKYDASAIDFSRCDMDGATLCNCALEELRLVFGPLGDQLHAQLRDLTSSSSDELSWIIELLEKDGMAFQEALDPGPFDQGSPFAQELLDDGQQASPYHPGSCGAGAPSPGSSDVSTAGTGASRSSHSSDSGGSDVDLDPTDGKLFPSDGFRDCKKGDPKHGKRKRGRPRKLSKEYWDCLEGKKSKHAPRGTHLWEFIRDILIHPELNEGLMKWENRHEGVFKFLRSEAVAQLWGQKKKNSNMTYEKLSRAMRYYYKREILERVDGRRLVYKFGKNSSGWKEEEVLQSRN
How it was run: as §1

CRX = CRX (Homo sapiens, UniProt O43186 1-299); details: protein: recombinant; tags: N-terminal GST; dsDNA, one strand shown
How it was run: as §1

ETV1 = ETV1 (Homo sapiens, UniProt P50549 1-477); details: protein: recombinant; tags: N-terminal GST; dsDNA, one strand shown
How it was run: as §1

ELF1, sequence (P32519 whole entry): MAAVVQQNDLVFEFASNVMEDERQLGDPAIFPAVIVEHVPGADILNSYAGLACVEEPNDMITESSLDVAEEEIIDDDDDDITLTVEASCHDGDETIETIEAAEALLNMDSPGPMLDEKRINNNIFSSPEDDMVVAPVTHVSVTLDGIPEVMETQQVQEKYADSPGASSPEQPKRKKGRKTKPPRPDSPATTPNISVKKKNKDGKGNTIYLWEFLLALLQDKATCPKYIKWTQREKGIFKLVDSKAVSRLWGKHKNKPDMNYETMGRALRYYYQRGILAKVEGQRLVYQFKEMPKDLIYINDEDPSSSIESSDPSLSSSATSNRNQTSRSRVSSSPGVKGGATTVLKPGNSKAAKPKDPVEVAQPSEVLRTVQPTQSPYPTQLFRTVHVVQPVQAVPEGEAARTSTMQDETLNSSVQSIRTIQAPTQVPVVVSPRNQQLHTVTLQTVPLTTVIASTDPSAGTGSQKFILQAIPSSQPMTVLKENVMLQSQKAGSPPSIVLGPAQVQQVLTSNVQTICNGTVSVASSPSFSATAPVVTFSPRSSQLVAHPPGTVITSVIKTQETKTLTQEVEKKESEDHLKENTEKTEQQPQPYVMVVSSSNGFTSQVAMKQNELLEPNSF
ELF4, sequence (Q99607 whole entry): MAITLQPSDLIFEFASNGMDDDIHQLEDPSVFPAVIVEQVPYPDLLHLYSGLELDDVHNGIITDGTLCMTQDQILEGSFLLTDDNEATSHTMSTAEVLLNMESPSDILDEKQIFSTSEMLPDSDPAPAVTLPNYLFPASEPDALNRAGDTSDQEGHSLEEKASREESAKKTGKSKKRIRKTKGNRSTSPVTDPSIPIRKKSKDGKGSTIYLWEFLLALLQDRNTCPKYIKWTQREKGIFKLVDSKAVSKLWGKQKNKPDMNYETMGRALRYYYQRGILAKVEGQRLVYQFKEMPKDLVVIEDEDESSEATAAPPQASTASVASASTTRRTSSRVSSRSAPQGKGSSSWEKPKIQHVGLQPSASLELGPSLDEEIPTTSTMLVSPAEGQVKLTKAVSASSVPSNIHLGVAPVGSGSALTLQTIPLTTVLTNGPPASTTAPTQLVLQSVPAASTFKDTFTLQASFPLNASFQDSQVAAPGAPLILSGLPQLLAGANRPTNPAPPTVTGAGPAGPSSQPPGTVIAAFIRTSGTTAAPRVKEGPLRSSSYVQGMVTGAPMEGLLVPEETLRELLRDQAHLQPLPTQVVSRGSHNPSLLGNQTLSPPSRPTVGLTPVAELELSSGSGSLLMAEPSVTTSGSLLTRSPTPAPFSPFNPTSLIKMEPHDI
SPIB, sequence (Q01892 whole entry): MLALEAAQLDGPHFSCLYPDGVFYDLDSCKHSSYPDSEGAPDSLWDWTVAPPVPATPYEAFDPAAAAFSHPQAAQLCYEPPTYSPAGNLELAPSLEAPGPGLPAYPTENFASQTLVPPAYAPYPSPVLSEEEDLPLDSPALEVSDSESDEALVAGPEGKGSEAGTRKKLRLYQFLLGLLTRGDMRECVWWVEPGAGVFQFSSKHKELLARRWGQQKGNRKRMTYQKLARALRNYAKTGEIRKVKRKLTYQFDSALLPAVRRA
ETV1, sequence (P50549 whole entry): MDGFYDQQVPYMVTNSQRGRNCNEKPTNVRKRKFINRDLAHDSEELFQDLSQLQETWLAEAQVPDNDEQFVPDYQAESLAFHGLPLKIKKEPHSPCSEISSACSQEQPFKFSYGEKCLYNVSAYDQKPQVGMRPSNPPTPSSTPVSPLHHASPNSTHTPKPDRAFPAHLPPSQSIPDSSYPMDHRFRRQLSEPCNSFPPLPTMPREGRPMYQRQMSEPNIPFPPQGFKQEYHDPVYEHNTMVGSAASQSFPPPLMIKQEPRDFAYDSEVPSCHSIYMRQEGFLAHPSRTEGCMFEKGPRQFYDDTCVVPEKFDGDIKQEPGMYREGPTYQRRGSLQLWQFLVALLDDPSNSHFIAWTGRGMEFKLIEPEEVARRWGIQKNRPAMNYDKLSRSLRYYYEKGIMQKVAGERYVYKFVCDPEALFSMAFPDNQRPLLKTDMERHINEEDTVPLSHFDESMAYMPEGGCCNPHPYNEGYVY
CRX, sequence (O43186 whole entry): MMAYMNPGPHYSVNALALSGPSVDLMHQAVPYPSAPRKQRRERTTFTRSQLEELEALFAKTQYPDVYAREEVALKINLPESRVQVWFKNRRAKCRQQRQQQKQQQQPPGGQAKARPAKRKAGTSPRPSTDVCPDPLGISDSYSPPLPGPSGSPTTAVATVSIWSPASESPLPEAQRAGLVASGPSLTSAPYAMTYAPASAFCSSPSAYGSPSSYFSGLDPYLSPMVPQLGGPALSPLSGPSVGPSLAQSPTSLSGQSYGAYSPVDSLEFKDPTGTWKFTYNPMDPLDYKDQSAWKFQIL
HSF1, sequence (Q00613 whole entry): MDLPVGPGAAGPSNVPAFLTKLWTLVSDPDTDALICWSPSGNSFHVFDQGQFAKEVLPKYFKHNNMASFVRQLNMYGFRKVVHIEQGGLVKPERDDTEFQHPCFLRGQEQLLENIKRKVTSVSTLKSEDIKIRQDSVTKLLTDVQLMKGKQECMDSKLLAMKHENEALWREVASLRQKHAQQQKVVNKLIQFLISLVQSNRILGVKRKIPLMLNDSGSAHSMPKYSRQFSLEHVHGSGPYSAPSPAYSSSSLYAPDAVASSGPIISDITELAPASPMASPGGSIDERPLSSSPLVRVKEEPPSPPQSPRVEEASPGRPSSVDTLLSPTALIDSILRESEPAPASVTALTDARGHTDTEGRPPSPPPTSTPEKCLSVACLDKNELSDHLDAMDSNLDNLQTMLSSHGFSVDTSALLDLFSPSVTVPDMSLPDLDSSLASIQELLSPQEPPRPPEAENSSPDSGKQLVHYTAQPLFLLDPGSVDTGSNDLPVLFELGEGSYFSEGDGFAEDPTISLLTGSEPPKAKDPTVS
ETV5, sequence (P41161 whole entry): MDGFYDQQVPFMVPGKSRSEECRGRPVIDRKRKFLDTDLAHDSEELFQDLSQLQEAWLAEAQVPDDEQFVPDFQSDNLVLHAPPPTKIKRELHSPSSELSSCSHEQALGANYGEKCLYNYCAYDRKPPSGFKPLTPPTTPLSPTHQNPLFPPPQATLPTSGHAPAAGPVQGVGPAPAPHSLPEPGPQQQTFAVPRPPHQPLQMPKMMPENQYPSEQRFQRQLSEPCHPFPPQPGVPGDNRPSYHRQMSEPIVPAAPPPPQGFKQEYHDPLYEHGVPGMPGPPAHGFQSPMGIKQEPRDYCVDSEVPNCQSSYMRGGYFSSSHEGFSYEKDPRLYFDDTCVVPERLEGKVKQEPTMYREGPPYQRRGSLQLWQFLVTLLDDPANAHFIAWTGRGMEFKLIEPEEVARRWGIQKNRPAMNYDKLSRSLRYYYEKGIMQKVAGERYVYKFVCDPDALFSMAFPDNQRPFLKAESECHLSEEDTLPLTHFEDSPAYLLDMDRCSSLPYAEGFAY

ACTTAC
binding signal (FLI1): 1.14 fold enrichment (6-mer frequency, TF over GST control) | binding signal (ELK1): 1.17 fold enrichment (6-mer frequency, TF over GST control) | binding signal (GABPA): 1.2 fold enrichment (6-mer frequency, TF over GST control) | binding signal (ERG): 1.1 fold enrichment (6-mer frequency, TF over GST control) | binding signal (ELF1): 1.18 fold enrichment (6-mer frequency, TF over GST control) | binding signal (EHF): 1.28 fold enrichment (6-mer frequency, TF over GST control) | binding signal (SPI1): 1.27 fold enrichment (6-mer frequency, TF over GST control) | binding signal (SPIB): 1.1 fold enrichment (6-mer frequency, TF over GST control) | binding signal (ELK3): 1.12 fold enrichment (6-mer frequency, TF over GST control) | binding signal (FEV): 1.09 fold enrichment (6-mer frequency, TF over GST control) | binding signal (ETV5): 1.17 fold enrichment (6-mer frequency, TF over GST control) | binding signal (HSF1): 1.15 fold enrichment (6-mer frequency, TF over GST control) | binding signal (SPIC): 1.1 fold enrichment (6-mer frequency, TF over GST control) | binding signal (ELF4): 1.24 fold enrichment (6-mer frequency, TF over GST control) | binding signal (ELK4): 1.12 fold enrichment (6-mer frequency, TF over GST control) | binding signal (ETV2): 1.06 fold enrichment (6-mer frequency, TF over GST control) | binding signal (ELF3): 1.23 fold enrichment (6-mer frequency, TF over GST control) | binding signal (CRX): 1.42 fold enrichment (6-mer frequency, TF over GST control) | binding signal (ETV1): 1.16 fold enrichment (6-mer frequency, TF over GST control)
